Results as given in the supplement of paper PMC3334620.
Over roughly 33,000 sequences, “E-score (-0.5 to 0.5)” has its median near -0.054; the highest 2% begin near 0.35. This is one part of a sample in which the highest values are shown more often than they occur.

Each sequence was assayed against T1, Stb5 (UniProt P38699) (assay: PBM E-score (8-mer binding enrichment) (E-score (-0.5 to 0.5)); higher = stronger / more preferred TF binding). Conditions: protein concentration: 200 nM; construct: GST-full length.
T1 sequence: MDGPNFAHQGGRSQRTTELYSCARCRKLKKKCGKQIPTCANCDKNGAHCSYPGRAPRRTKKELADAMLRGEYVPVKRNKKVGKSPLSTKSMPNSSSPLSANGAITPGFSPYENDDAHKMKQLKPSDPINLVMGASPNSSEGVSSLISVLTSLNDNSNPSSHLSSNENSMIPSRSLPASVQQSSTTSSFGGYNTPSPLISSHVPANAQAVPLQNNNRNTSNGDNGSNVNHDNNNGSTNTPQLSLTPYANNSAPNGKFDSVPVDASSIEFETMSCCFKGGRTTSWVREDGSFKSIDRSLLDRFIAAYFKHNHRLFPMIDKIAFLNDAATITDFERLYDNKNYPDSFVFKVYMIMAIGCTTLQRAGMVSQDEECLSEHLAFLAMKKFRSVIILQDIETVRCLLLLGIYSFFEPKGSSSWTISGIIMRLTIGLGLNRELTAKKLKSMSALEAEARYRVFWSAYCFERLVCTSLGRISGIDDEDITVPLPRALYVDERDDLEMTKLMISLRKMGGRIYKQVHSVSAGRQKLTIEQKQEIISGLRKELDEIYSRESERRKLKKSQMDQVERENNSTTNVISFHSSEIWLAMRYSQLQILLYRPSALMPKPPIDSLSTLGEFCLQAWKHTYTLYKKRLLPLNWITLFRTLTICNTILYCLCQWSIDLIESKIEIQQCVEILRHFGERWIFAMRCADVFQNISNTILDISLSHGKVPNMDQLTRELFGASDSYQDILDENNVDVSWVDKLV
Protocol: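 Universal 'all 10-mer' protein binding microarrays (Agilent AMADID 015681) probed with GST-tagged S. cerevisiae TFs (full-length or DBD) made by in vitro transcription/translation (PURExpress), about 100-200 nM. Bound TF was detected with fluorescent anti-GST. Each ungapped 8-mer (which stands for itself and its reverse complement) is scored by the PBM enrichment score (E-score), a modified Wilcoxon-Mann-Whitney statistic from -0.5 to +0.5, computed with the Universal PBM Analysis Suite. Scale: above 0.35 generally sequence-specific binding.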

Row | Sequence | PBM E-score
1 | ACAGACCC | -0.00703
2 | GGCTATTA | -0.0171
3 | CTGGTGTC | -0.178
4 | AGTCTCCG | 0.264
5 | CAAACCCG | 0.216
6 | GACCGGGC | 0.211
7 | CCGGAGCC | 0.182
8 | TAGCAGCA | -0.233
9 | TAAAAAGA | 0.046
10 | GTCGGACA | 0.385
11 | CTTGGGAC | -0.0832
12 | AGTAGTTG | -0.0997
13 | CGCGGAGA | 0.287
14 | AAACCCGC | 0.414
15 | GCCCGACA | 0.334
16 | CCCGGGTC | 0.352
17 | CATGAACA | -0.0519
18 | AACGCCAT | -0.106
19 | CTAAAAGC | 0.0851
20 | CACCACAA | -0.0283
21 | TAACTCTA | -0.0643
22 | AAATAGAT | 0.104

Row | Sequence | PBM E-score
23 | GATACCGC | 0.35
24 | GTTAACCA | -0.181
25 | CACCGAGA | 0.151
26 | CTGTGTCC | 0.136
27 | ACTCTAAA | 0.01
28 | CGGCGTCC | 0.277
29 | ACCGGCAT | 0.337
30 | AGGTAGTA | 0.0131
31 | CACCGGAA | 0.293
32 | ACCCCTGA | -0.108
33 | CGTCGGCA | 0.334
34 | AGTCCGAC | 0.436
35 | CCAGTGAG | -0.17
36 | TCGACAAA | -0.183
37 | CACGTCAG | -0.163
38 | CCTGGTCG | 0.0613
39 | AGCGGTAC | 0.347
40 | CTTGGCAC | -0.106
41 | ACGGCACC | 0.175
42 | ATGAGGCA | -0.24
43 | ACACCGAG | 0.369
44 | AAGCCCCG | 0.431

Row | Sequence | PBM E-score
45 | AACTCTAG | -0.33
46 | AAGATACG | -0.0742
47 | CAAAACAG | -0.0698
48 | CAACACCG | 0.408
49 | GGGACCTA | 0.138
50 | ATTACCGG | 0.371
51 | CCGGGGTA | 0.268
52 | GTGCGGTA | 0.367
53 | GGCAGCTA | -0.0896
54 | GCAAGCCC | 0.117
55 | AAGTTCCT | -0.098
56 | AACCGGTC | 0.272
57 | CGGATTTC | 0.223
58 | GCCTTCGA | -0.137
59 | AGGAGGGG | -0.302
60 | CAGCCCGG | 0.246
61 | ACCGCTGC | 0.364
62 | ATCTCCCC | 0.0718
63 | GAGCCCGC | 0.252
64 | AATGGATA | 0.135
65 | GAGTGGGC | 0.0251
66 | CGCCTTAA | 0.0389

Row | Sequence | PBM E-score
67 | GGACGGGA | 0.1
68 | ACTCCGGA | 0.355
69 | GGGATATA | 0.272
70 | ATCTGGTC | -0.153
71 | CCTGTGAC | -0.0962
72 | GGGTCTCA | 0.00241
73 | ACGTCGGC | 0.27
74 | TCACTCGA | -0.204
75 | ACCCCCGT | 0.365
76 | CGCCTCGA | 0.0565
77 | AAATGGAT | -0.168
78 | CACCGGAC | 0.413
79 | CGACGGAG | 0.339
80 | GCTGCTAA | 0.122
81 | CTAATCAC | 0.189
82 | CGAGTGTC | -0.0644
83 | GTCGTTAA | -0.0792
84 | ATGTCCGA | 0.412
85 | ACACCGAA | 0.386
86 | ACATACCG | 0.28
